GLS inhibitor: qHTS for Inhibitors of Glutaminase (GLS); hit rate 0.21% among 410,000; Potency, µM (titrated, usually from 45.5 µM), inactives show top-dose activity change, negative = inhibition, hits mostly inhibitors; GLS enzymatic activity, qHTS titration; also: % is scaled to controls: 0 for no effect and ±100 for the full control effect
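hKGA in 45 mM KH2PO4 pH 8.2, 0.02% Tween-20 with pin-transferred compounds; 1 mM L-glutamine (stock) plus glutamate oxidase/HRP/Amplex Red coupling added. Fluorescence read initially and after 30 min at RT.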
G9a inh: qHTS Assay for Inhibitors of Histone Lysine Methyltransferase G9a; Histone-lysine N-methyltransferase EHMT2 (Homo sapiens), Q96KQ7; G9a H3K9 monomethylation, AlphaScreen, 2 h; Potency, µM (doses to about 102 µM), for inactives: at the highest dose activity, negative = inhibition, usual class: inhibitors; hit rate 8.8% among 350,000; also: % is scaled to controls: 0 for no effect and ±100 for the full control effect; nearly all actives have a fitted effect of over 75% in size
Target sequence (Q96KQ7 913-1193 limits assumed): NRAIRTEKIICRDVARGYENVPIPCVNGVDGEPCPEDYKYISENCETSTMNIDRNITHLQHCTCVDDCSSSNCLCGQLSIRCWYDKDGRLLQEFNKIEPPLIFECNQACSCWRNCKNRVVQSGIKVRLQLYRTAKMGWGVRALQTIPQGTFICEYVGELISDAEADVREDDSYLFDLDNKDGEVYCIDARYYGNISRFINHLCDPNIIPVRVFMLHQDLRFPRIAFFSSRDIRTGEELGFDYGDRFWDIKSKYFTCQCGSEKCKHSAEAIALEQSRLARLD
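G9a (20 nM) preincubated 15 min RT with compounds, then 500 nM biotinylated H3K9 peptide and 20 uM SAM added; 2 h RT reaction. Monomethyl-H3K9 product detected by AlphaScreen with anti-H3K9me1 antibody, streptavidin donor and anti-rabbit IgG acceptor beads.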
BAZ2B inh: qHTS Assay for Inhibitors of BAZ2B; AlphaScreen BAZ2B-H3K14Ac peptide displacement; Potency, µM (titrated, usually from 114 µM), for inactives: at the top dose activity change, negative = inhibition, actives largely listed as inhibitors; hit rate 4.4% among 360,000; also: % is scaled to controls: 0 for no effect and ±100 for the full control effect; nearly all actives have a fitted effect of over 60% in size
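Inhibition is scored as reduced AlphaScreen emission. The BAZ2B/b-H3(5-23)K14Ac complex (50 nM each) in PBS pH 7.4, 0.01% Tween-20 meets compound (up to 110 uM) for 30 min at RT before bead addition.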
JMJD2A Tudor inh: qHTS Assay for Inhibitors of JMJD2A-Tudor Domain; hit rate 4.4% among 390,000; Lysine-specific demethylase 4A (Homo sapiens), O75164; AlphaScreen JMJD2A-Tudor / H3K4me3 peptide binding; AID 504339, 2011; Potency, µM (titrated, usually from 114 µM), for the others: at the highest dose activity change, negative = inhibition, actives largely listed as inhibitors; also: % is scaled to controls: 0 for no effect and ±100 for the full control effect; nearly all actives have a fitted effect of over 50% in size
HP1b chromo inh: HTS for Inhibitors of HP1-beta Chromodomain Interactions with Methylated Histone Tails; AlphaScreen HP1-beta / biotin-H3K9me3 peptide binding; Potency, µM (top dose mostly 114 µM), for inactives: at the top dose activity change, negative = inhibition, most hits filed as inhibitors; hit rate 0.56% among 390,000; AID 540317, 2011; also: nearly all actives have a fitted effect of over 70% in size
Target sequence (P83916 whole entry, looked up): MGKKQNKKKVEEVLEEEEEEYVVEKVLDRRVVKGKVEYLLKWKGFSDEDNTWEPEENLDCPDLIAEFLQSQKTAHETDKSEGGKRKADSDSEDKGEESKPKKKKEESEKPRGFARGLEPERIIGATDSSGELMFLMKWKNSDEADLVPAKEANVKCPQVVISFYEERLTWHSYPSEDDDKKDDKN
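Compound inhibition of the preformed complex between 50 nM HP1-beta and 50 nM biotinylated H3K9me3 peptide was read by AlphaScreen. Buffer was PBS pH 7.4 with 0.01% Tween-20. Incubations ran 30 min at room temperature, with 10 ug/mL donor/acceptor beads.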
Active calls of the source: *; ? = inconclusive; nt = no result shown; [ ] = remark or other dose. This is a sample that favours compounds with a hit; in the whole collection about 10% have one here. Calls follow the shape of the dose curve; as a rule, active = well fitted curve in the direction sought with a large enough effect; inconclusive = small, poorly fitted or top-dose-only effect, or another doubt; inactive = no such curve, though single readings can be large; an effect the other way counts as inactive or inconclusive. Potency is read from the fitted curve at half-maximal effect.

SMILES	GLS inhibitor	G9a inh	BAZ2B inh	JMJD2A Tudor inh	HP1b chromo inh
Cc1cccc(C(=O)Nc2ccc(C(=O)OCc3cc(=O)n4nc(CC(C)C)sc4n3)cc2)c1	-13%	-1%[59 µM]	-1%	-10%	-13%
Cc1ccc2c(c1)c1c(n2CC(O)CN2CCOCC2)CCCC1 (centres undefined)	nt	?	-35%	nt	nt
CN1c2ccccc2C(C)(C)C12C=Nc1c(cc(N3CCOCC3)c3ccccc13)O2 (centres undefined)	-13%	45µM*	?	?	-15%
N[C@H](C(=O)O)C1C(C(=O)O)C1C(=O)O (some centres undefined)	nt	23%[59 µM]	nt	nt	nt
CCC(C)Sc1cc(-c2nc3cc(C)ccn3c2NC2CCCCC2)ccc1OC (centres undefined)	-23%	nt	nt	50µM*	-10%
NC(=O)CC(NC(=O)Cc1ccc(Br)cc1)c1ccc(NCc2ccc(F)c(F)c2)c([N+](=O)[O-])c1 (centres undefined)	1%	-26%[12.7 µM]	-8%	-11%	20%
CCCn1cc(C(=O)N(C)C2CCCN(Cc3ccccc3F)C2)c(C)n1 (centres undefined)	1%	49%	0%	-7%	26%
O=C(NCCCN1CCN(Cc2ccccc2)CC1)C1CCN(c2nnc(-n3cccc3)s2)CC1	-14%	-10%	-14%	?	-7%
O=C(NCc1cccc(Cl)c1)c1ccc(-n2cncn2)c2ccoc12	2%	nt	nt	nt	nt
Cn1cc(C(=O)c2ccccc2)cc1-c1nc2ccccc2n1C	3%	50µM*	-39%	-34%	-7%
COc1cc(CNC(C)(C)CO)ccc1OCC(=O)NC(C)(C)C	3%	-2%[59 µM]	3%	-2%[57.1 µM]	40%
CCC(=O)NNC(=S)NC(=O)c1ccc(C)cc1	-3%	11%[0.501 µM]	14%	?	24%
CC(=O)N1CCN(CC(O)COc2ccc(OCc3ccccc3)cc2)CC1 (centres undefined)	2%	5%[59 µM]	-9%	-14%	4%
CC1=NN(c2ccc(Cl)c(C(=O)O)c2)C(=O)/C1=C\c1ccc(-c2ccc(C(=O)O)cc2)o1	?	8.9µM*	50µM*	?	-15%
Cc1ccn2c(NCc3ccccc3)c(-c3cccs3)nc2c1	9%	-47%	?	?	-2%
CC(=O)Nc1cccc(C(=O)NNC(=O)c2ccc(NS(=O)(=O)c3cccs3)cc2)c1	4%	nt	nt	nt	nt
Cc1cccc(CCn2c(=O)c3ccccc3n(Cc3cccc(F)c3)c2=O)c1	7%	62%[59 µM]	35%	36%	62%
CCN1C(=O)/C(=C\N2CCCc3ccccc32)SC1=S	-1%	-2%[12.7 µM]	1%	-5%	81%
CC1(C)C(=O)Nc2ccccc2N1C(=O)COC(=O)c1cc([N+](=O)[O-])ccc1N	13%	20µM*	-9%	-31%	-2%
O=C(Nc1ccc(Cl)cc1)C1CCN(c2nc3ccccc3nc2C(F)(F)F)CC1	-2%	11%[59 µM]	-1%	-4%	13%
Cc1cccc2sc(N(CCN3CCOCC3)C(=O)CCS(=O)(=O)c3ccccc3)nc12	5%	50µM*	0%	-16%	17%
O=C(c1cccs1)N1CCN(C2CCN(Cc3ccccc3)CC2)CC1	-13%	11%[12.7 µM]	-2%	6%	22%
COc1cc(C(=S)N2CCCC2)cc(OC)c1O	2%	32µM*	-3%	2%	-25%
COC(=O)c1sc(N2C(=O)C(O)=C(C(=O)c3ccc(C)o3)C2c2ccc(OC)c(OC)c2)nc1C (centres undefined)	-8%	32µM*	-21%	?	17%
CCC(=O)Nc1cc(=O)[nH]c2nc(-c3ccc(Cl)cc3)nn12	?	6%	-16%	-23%[11.4 µM]	-2%
SMILES	GLS inhibitor	G9a inh	BAZ2B inh	JMJD2A Tudor inh	HP1b chromo inh
O=C(c1ccc(NS(=O)(=O)c2cccc([N+](=O)[O-])c2)cc1)N1CCCCCC1	-1%	-24%	6%	-11%	16%
C/C=C/C=N/Nc1nc(C)cc(=O)[nH]1	0%	3.5µM*	50µM*	1.6µM*	22%
O=C(CSc1nc2ccc(NC(=O)c3ccccc3C(=O)O)cc2s1)Nc1c(Cl)cccc1Cl	29%	71µM*	?	-26%	-6%
COc1ccccc1N1CCN(Cc2nc(N)nc(Nc3ccccc3)n2)CC1	50%	79µM*	-95%	50µM*	14%
COc1ccc(Nc2cc(C(=O)NCCCN3CCOCC3)c3ccccc3n2)cc1OC	1%	-12%[59 µM]	-37%	?	9%
O=C(CSc1nnc2c(n1)[nH]c1ccc(F)cc12)N1CCOCC1	1%	-2%	-3%	-5%	29%
COCCNCCOc1ccccc1-c1ccccc1	1%	10µM*	?	14µM*	?
COc1cc(OC)c(C2CC(=O)N3CN(c4ccccc4C)CSC3=C2C#N)cc1OC (centres undefined)	nt	?	56µM*	nt	nt
CC1=NN(c2ccccc2)C(=O)/C1=C/c1ccc(Cl)cc1	-13%	40µM*	?	?	?
Clc1ccccc1Nc1nc(-c2cccnc2)cs1	0%	-12%[12.7 µM]	56µM*	-25%	-16%
O=C1N=c2ccccc2=C1c1c(O)n(-c2cccc(F)c2)[nH]c1=O	?	4µM*	?	?	?
CC(C)(C)n1nc2c(c1NC(=O)Cc1ccc(Cl)cc1)CS(=O)(=O)C2	5%	30%	0%	4%	28%
NC(=O)c1ccc(SCC(=O)OCC(=O)N2CCCCC2)c([N+](=O)[O-])c1	-2%	50µM*	-28%	2%	30%
C=CCc1ccccc1OCC(O)CN1CCN(c2ccccc2)CC1 (centres undefined)	-2%	?	50µM*	?	-13%
COc1ccccc1NC(=O)C1=C(C)Nc2nnnn2C1c1cc(Br)c(O)c(OC)c1 (centres undefined)	48%	-2%[59 µM]	4%	1%	33%
CCOc1cc(C(=S)N2CCCC2)ccc1OC	-6%	-11%	3%	3%	22%
Nn1c(Cc2cccc3ccccc23)nnc1SCC(=O)NCC1CCCO1 (centres undefined)	3%	-4%[2.33 µM]	13%	?	24%
Cc1nnc(Sc2cc(NCCO)c([N+](=O)[O-])c3nonc23)s1	-3%	2µM*	-20%	?	13µM*
CC(C)n1c(O)c(N=NC(=O)C2COc3ccccc3O2)c2ccccc21 (centres undefined)	0%	35µM*	?	?	-22%
O=C1OC(c2ccccc2)(N(Nc2ccccc2)c2ccccc2)c2ccccc21 (centres undefined)	10%	nt	nt	nt	nt
CCOc1cc(/C=C(/NC(C)=O)C(=O)O)cc(Cl)c1OCc1cccc(Br)c1	17%	-10%[12.7 µM]	50µM*	?	3%[57 µM]
Cc1ccc(-n2nc3c(N4CCC(C(=O)NCc5ccc(C)o5)CC4)nnc(C)c3c2C)cc1	-49%	?	50µM*	45µM*	42%
COc1ccc(C2C=C3CNS(=O)(=O)C3CC2OC(=O)c2cccc(C)c2)cc1 (centres undefined)	nt	nt	nt	-33%	20%
O=C(c1ccc(Cl)cc1)n1nc(-c2ccccc2)nc1NCc1ccco1	-15%	34%[59 µM]	5%	16%	54%
CCCCCOC(=O)CCN1C(=O)/C(=C2\SC(=S)N(CCC(=O)OCCCCC)C2=O)SC1=S	-5%	nt	?	-11%	-36%

Source: PubChem (National Center for Advancing Translational Sciences (NCATS))
